# This is part of a sample that, as a whole, favours compounds with a hit. Of some 79,000 tested, about 15% had one in any assay. A number with no mark means an inactive call. The source made the active and inactive calls. Cut-off read from the data, not from the text of the source: active = growth inhibition above about 70%; inactive = the rest.
# How the values were obtained:
# [1] = NCI Yeast Anticancer Drug Screen. Data for the rad14 strain (AID 159);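 note: 0% = growth of vehicle-treated control cultures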; conditions: S. cerevisiae rad14 strain growth inhibition, hits give high values
# In short: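 Growth inhibition vs vehicle controls; genetically altered yeast strain (DNA damage repair defect) treated with test compounds.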
# [2] = NCI Yeast Anticancer Drug Screen. Data for the sgs1 mgt1 strain (AID 161);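 note: 0% = growth of cultures given vehicle only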; conditions: S. cerevisiae sgs1 mgt1 strain, hits give high values
# In short: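 Yeast cells carrying a defined DNA-repair defect were exposed to test compounds. Growth inhibition was measured relative to vehicle-treated controls.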
# [3] = NCI Yeast Anticancer Drug Screen. Data for the CLN2oe strain (AID 163);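 note: 0% = growth of vehicle-only control cultures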; conditions: S. cerevisiae CLN2oe strain, hits give high values
# In short: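 Values reflect how much compound exposure reduced yeast growth, referenced to vehicle-exposed cells. Assay organism is a strain with a defined genetic change affecting cell-cycle control.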
# [4] = NCI Yeast Anticancer Drug Screen. Data for the cln2 rad14 strain (AID 165);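 note: 0% = growth equal to vehicle treated cultures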; conditions: S. cerevisiae cln2 rad14 strain, hits give high values
# In short: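 Relative to vehicle controls, growth inhibition of compound-treated cln2 rad14 yeast was recorded.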
# [5] = NCI Yeast Anticancer Drug Screen. Data for the bub3 strain (AID 167); conditions: S. cerevisiae bub3 mutant strain, hits give high values
# In short: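 Readout: yeast growth inhibition, expressed relative to vehicle-only wells. The test organism is a mutant strain from a panel with lesions in DNA repair or checkpoint genes.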
# [6] = NCI Yeast Anticancer Drug Screen. Data for the wt2 strain (AID 169);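 note: 0% = growth of vehicle-treated yeast cultures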; conditions: S. cerevisiae wt2 strain growth inhibition, hits give high values
# In short: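 Values express reduction in yeast growth under compound treatment, referenced to vehicle-treated cells.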
# [7] = NCI Yeast Anticancer Drug Screen. Data for the mlh1 strain (AID 171);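 note: 0% = growth of vehicle-treated control cultures of the same strain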; conditions: S. cerevisiae mlh1 strain growth inhibition, hits give high values
# In short: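 Steps: expose the defined-mutant yeast strain to compound; expose a parallel culture to vehicle; measure growth; express compound effect as inhibition relative to the vehicle culture.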
# [8] = NCI Yeast Anticancer Drug Screen. Data for the sgs1 strain (AID 173);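 note: 0% = growth of vehicle-only control cultures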; conditions: S. cerevisiae sgs1 mutant, hits give high values
# In short: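 Treat defined-mutant yeast with compound; measure growth; calculate inhibition relative to vehicle-treated cells.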
# [9] = NCI Yeast Anticancer Drug Screen. Data for the mlh1 rad18 strain (AID 175); conditions: S. cerevisiae mlh1 rad18 strain growth inhibition, hits give high values
# In short: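 Test agents were incubated with a yeast strain of defined genotype (DNA damage repair defect). Inhibition of growth was derived by comparison with vehicle-exposed cultures.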
# [10] = NCI Yeast Anticancer Drug Screen. Data for the rad18 strain (AID 177); conditions: S. cerevisiae rad18 mutant growth inhibition, hits give high values
# In short: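 A genetically defined yeast mutant impaired in DNA damage repair was treated with test compounds, then its growth was measured against cultures receiving vehicle alone.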
# [11] = NCI Yeast Anticancer Drug Screen. Data for the rad52 strain (AID 147);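 note: 0% = growth of vehicle-treated control cultures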; conditions: S. cerevisiae rad52 mutant growth inhibition, hits give high values
# In short: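 Screen used a yeast mutant impaired in DNA repair. After compound exposure, growth was measured. Values reflect inhibition compared with vehicle-treated cells.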
# [12] = NCI Yeast Anticancer Drug Screen. Data for the wt1 strain (AID 149);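 note: 0% = growth of vehicle-treated wt1 cultures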; conditions: S. cerevisiae wt1 strain (SPY 50644) growth inhibition, hits give high values
# In short: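 Growth inhibition read against vehicle controls after compound exposure of the wt1 yeast strain.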
# [13] = NCI Yeast Anticancer Drug Screen. Data for the rad50EPP+ strain (AID 151);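 note: 0% = growth of vehicle-treated control cultures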; conditions: S. cerevisiae rad50 mutant strain, hits give high values
# In short: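 Exposing the rad50EPP+ strain to each compound, growth was compared with vehicle-only cultures to give inhibition.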
# [14] = NCI Yeast Anticancer Drug Screen. Data for the rad50 strain (AID 155);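 note: 0% = growth of vehicle-only cultures of the same strain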; conditions: S. cerevisiae rad50 strain growth inhibition, hits give high values
# In short: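 Readout: growth inhibition relative to vehicle-treated cultures. Compound exposure was carried out in a genetically defined yeast strain deficient in DNA damage repair.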
# [15] = NCI Yeast Anticancer Drug Screen. Data for the mec2-1 strain (AID 157); conditions: S. cerevisiae mec2-1 strain, hits give high values
# In short: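 Readout is yeast growth inhibition, normalised to vehicle-treated controls, in the mec2-1 strain exposed to compound.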
# [16] = at 5.0 µM (retest, dose inferred, filed as 0.5)
# [17] = at 50.0 µM (retest, dose inferred, filed as 5.0)
smiles,measurement,setting,value
c1c[nH]c(CN2CCN(Cc3ncc[nH]3)CC2)n1,growth inhibition,[1]; at 11.0 µM,95% (active)
same,growth inhibition,[1]; at 33.0 µM,98% (active)
same,growth inhibition,[1]; at 100.0 µM,99% (active)
same,growth inhibition,[2]; [16],34%
same,growth inhibition,[2]; [17],99% (active)
same,growth inhibition,[2]; at 50.0 µM,98.5% (active)
same,growth inhibition,[3]; at 1.2 µM,-3%
same,growth inhibition,[3]; at 3.7 µM,12%
same,growth inhibition,[3]; at 11.0 µM,96% (active)
same,growth inhibition,[3]; at 33.0 µM,98% (active)
same,growth inhibition,[3]; at 100.0 µM,98% (active)
same,growth inhibition,[4]; [16],-69%
same,growth inhibition,[4]; [17],99% (active)
same,growth inhibition,[4]; at 50.0 µM,98.7% (active)
same,growth inhibition,[5]; at 1.2 µM,-6%
same,growth inhibition,[5]; at 3.7 µM,27%
same,growth inhibition,[5]; [16],1%
same,growth inhibition,[5]; at 11.0 µM,97% (active)
same,growth inhibition,[5]; at 33.0 µM,97% (active)
same,growth inhibition,[5]; [17],99% (active)
same,growth inhibition,[5]; at 50.0 µM,97.8% (active)
same,growth inhibition,[5]; at 100.0 µM,98% (active)
same,growth inhibition,[6]; at 1.2 µM,-1%
same,growth inhibition,[6]; at 3.7 µM,54%
same,growth inhibition,[6]; at 11.0 µM,98% (active)
same,growth inhibition,[6]; at 33.0 µM,99% (active)
same,growth inhibition,[6]; at 100.0 µM,99% (active)
same,growth inhibition,[7]; at 1.2 µM,-5%
same,growth inhibition,[7]; at 3.7 µM,37%
same,growth inhibition,[7]; at 11.0 µM,97% (active)
same,growth inhibition,[7]; at 33.0 µM,98% (active)
same,growth inhibition,[7]; at 100.0 µM,99% (active)
same,growth inhibition,[8]; at 1.2 µM,-2%
same,growth inhibition,[8]; at 3.7 µM,17%
same,growth inhibition,[8]; at 11.0 µM,96% (active)
same,growth inhibition,[8]; at 33.0 µM,98% (active)
same,growth inhibition,[8]; at 100.0 µM,99% (active)
same,growth inhibition,[9]; [16],46%
same,growth inhibition,[9]; [17],98% (active)
same,growth inhibition,[9]; at 50.0 µM,98% (active)
same,growth inhibition,[10]; at 1.2 µM,0%
same,growth inhibition,[10]; at 3.7 µM,64%
same,growth inhibition,[10]; at 11.0 µM,96% (active)
same,growth inhibition,[10]; at 33.0 µM,98% (active)
same,growth inhibition,[10]; at 100.0 µM,98% (active)
Nc1ccc2c(c1)C(=O)c1c(F)cccc1-2,growth inhibition,[11]; at 1.2 µM,-3%
same,growth inhibition,[11]; at 3.7 µM,5%
same,growth inhibition,[11]; at 11.0 µM,17%
same,growth inhibition,[11]; at 33.0 µM,69%
same,growth inhibition,[11]; at 100.0 µM,97% (active)
same,growth inhibition,[12]; at 1.2 µM,-6%
same,growth inhibition,[12]; at 3.7 µM,-6%
same,growth inhibition,[12]; at 11.0 µM,-6%
same,growth inhibition,[12]; at 33.0 µM,-2%
same,growth inhibition,[12]; at 100.0 µM,50%
same,growth inhibition,[13]; at 1.2 µM,5%
same,growth inhibition,[13]; at 3.7 µM,21%
same,growth inhibition,[13]; at 11.0 µM,53%
same,growth inhibition,[13]; at 33.0 µM,86% (active)
same,growth inhibition,[13]; at 100.0 µM,97% (active)
same,growth inhibition,[14]; at 1.2 µM,-4%
same,growth inhibition,[14]; at 3.7 µM,11%
same,growth inhibition,[14]; [16],-129%
same,growth inhibition,[14]; at 11.0 µM,30%
same,growth inhibition,[14]; at 33.0 µM,87% (active)
same,growth inhibition,[14]; [17],78% (active)
same,growth inhibition,[14]; at 50.0 µM,90.5% (active)
same,growth inhibition,[14]; at 100.0 µM,98% (active)
same,growth inhibition,[15]; at 1.2 µM,3%
same,growth inhibition,[15]; at 3.7 µM,2%
same,growth inhibition,[15]; [16],-48%
same,growth inhibition,[15]; at 11.0 µM,18%
same,growth inhibition,[15]; at 33.0 µM,13%
same,growth inhibition,[15]; [17],-25%
same,growth inhibition,[15]; at 50.0 µM,38.6%
same,growth inhibition,[15]; at 100.0 µM,67%
same,growth inhibition,[1]; at 1.2 µM,2%
same,growth inhibition,[1]; at 3.7 µM,7%
same,growth inhibition,[1]; at 11.0 µM,16%
same,growth inhibition,[1]; at 33.0 µM,27%
same,growth inhibition,[1]; at 100.0 µM,78% (active)
same,growth inhibition,[2]; [16],-70%
same,growth inhibition,[2]; [17],-28%
same,growth inhibition,[2]; at 50.0 µM,15.5%
same,growth inhibition,[3]; at 1.2 µM,-1%
same,growth inhibition,[3]; at 3.7 µM,4%
same,growth inhibition,[3]; at 11.0 µM,8%
same,growth inhibition,[3]; at 33.0 µM,14%
same,growth inhibition,[3]; at 100.0 µM,32%
same,growth inhibition,[4]; [16],-55%
same,growth inhibition,[4]; [17],-41%
same,growth inhibition,[4]; at 50.0 µM,21.9%
same,growth inhibition,[5]; at 1.2 µM,-11%
same,growth inhibition,[5]; at 3.7 µM,-4%
same,growth inhibition,[5]; [16],-60%
same,growth inhibition,[5]; at 11.0 µM,1%
same,growth inhibition,[5]; at 33.0 µM,12%
same,growth inhibition,[5]; [17],-33%
same,growth inhibition,[5]; at 50.0 µM,9%
same,growth inhibition,[5]; at 100.0 µM,37%
same,growth inhibition,[6]; at 1.2 µM,-1%
same,growth inhibition,[6]; at 3.7 µM,0%
same,growth inhibition,[6]; at 11.0 µM,0%
same,growth inhibition,[6]; at 33.0 µM,4%
same,growth inhibition,[6]; at 100.0 µM,64%
same,growth inhibition,[7]; at 1.2 µM,7%
same,growth inhibition,[7]; at 3.7 µM,-4%
same,growth inhibition,[7]; at 11.0 µM,0%
same,growth inhibition,[7]; at 33.0 µM,16%
same,growth inhibition,[7]; at 100.0 µM,86% (active)
same,growth inhibition,[8]; at 1.2 µM,-2%
same,growth inhibition,[8]; at 3.7 µM,0%
same,growth inhibition,[8]; at 11.0 µM,0%
same,growth inhibition,[8]; at 33.0 µM,10%
same,growth inhibition,[8]; at 100.0 µM,92% (active)
same,growth inhibition,[9]; [16],-120%
same,growth inhibition,[9]; [17],-30%
same,growth inhibition,[9]; at 50.0 µM,84.5% (active)
same,growth inhibition,[10]; at 1.2 µM,1%
same,growth inhibition,[10]; at 3.7 µM,8%
same,growth inhibition,[10]; at 11.0 µM,31%
same,growth inhibition,[10]; at 33.0 µM,72% (active)
same,growth inhibition,[10]; at 100.0 µM,97% (active)
